This is part of a sample that, as a whole, favours compounds with a hit. Of some 83,000 tested, about 20% had one in any assay.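 Plates (96-well) were seeded with cells, treated with compound at one concentration, and incubated for 48 hours before percent growth was determined.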 A number with no mark means an inactive call. Calls of active or inactive are those of the source. Rule for the calls: active = growth percent below 10; inactive = the rest.
test system: MDA-MB-468 breast; experiment: NCI-60 one-dose screen, 48 h (100 = growth as untreated, 0 = no growth, -100 = all killed); conditions: 10 µM unless noted

| SMILES | growth |
| --- | --- |
| COc1ccc(C2=NNC(c3ccc(Oc4nc5c(c(=O)n(C)c(=O)n5C)n4C)c(OC)c3)C2)cc1 (configuration not stated) | 89.5% |
| COc1ccc(C2CC(c3cccc(OC)c3)=NN2C(=O)c2cc(OC)c(OC)c(OC)c2)cc1 (configuration not stated) | 29.2% |
| O=S(=O)(c1ccccc1)N1CCCN(c2nc(-c3ccccc3)nc3nc(-c4ccccc4)oc23)CC1 | 116% |
| O=C(Nc1cc(Cl)ccc1O)c1cccc(Nc2ccnc(C(F)(F)F)c2)c1 | 16% |
| CN1C2C=CC(=O)C1C1C(=O)N(c3ccccc3)C(=O)C12 (configuration not stated) | 0.669% (active) |
| CC(/C=N/N1C(=O)c2ccccc2C1=O)c1ccccc1 (configuration not stated) | 95.9% |
| COc1ccc2[nH]cc(-c3nn4cc(-c5ccncc5)nc4s3)c2c1 | 29.2% |
| N#Cc1cccc(/C(N)=N/C(N)=N/c2nc3ccccc3s2)c1 | 18.7% |
| O=C(CN1C(=O)/C(=C\c2ccc(Cl)cc2)SC1=S)Nc1ncc(Cc2ccc(Cl)cc2)s1 | 108% |
| CCCCCCCCCCCCCCCCCC(=O)OCCCCCCCCCCCCC | 117% |
| O=C1c2cccc3c(-c4ccc5c(c4)ncn5C4CCCCC4)ccc(c23)C(=O)N1c1nc2ccccc2s1 | 92% |
| CCn1nc(C#Cc2c(C)ccc3c(Nc4ccc(Cl)cc4)nccc23)c2c(N)ncnc21 | 27.1% |
| Cn1cnc2nc(Cl)nc(Cl)c21 | 21.7% |
| CC1Cc2ccc(OCCN(C)C)cc2C1=O (configuration not stated) | 96.2% |
| COc1ccc(/C=C/C(=O)c2ccc(NC(=O)CN3CCN(c4cc5c(cc4F)c(=O)c(C(=O)O)cn5C4CC4)CC3)cc2)cc1 | 99.1% |
| CCCC1CCCCN1C(=O)OCC(C)C (configuration not stated) | 97.4% |
| COc1ccc(COc2ccc(/C=C3\C(=O)Nc4ccccc43)cc2OC)cc1 | 100% |
| CO[C@H]1/C=C/O[C@@]2(C)Oc3c(C)c(O)c4c(O)c(c(/C=N/N5CCN(C)CC5)c(O)c4c3C2=O)NC(=O)/C(C)=C\C=C\C(C)[C@H](O)[C@@H](C)[C@@H](O)[C@@H](C)[C@@H](OC(C)=O)[C@@H]1C (some centres not stated) | 92.2% |
| Cn1cc(-c2[nH]c3cc(NC(=O)[C@H](N)C4CCCCC4)cc4c3c2C=NNC4=O)cn1 | -83.3% (active) |
| O=C(CC(SCc1ccccc1)c1ccccc1)c1ccccc1 (configuration not stated) | 84.9% |
| O=c1c(Cc2ccc(F)cc2)cc(-c2ccccc2)nn1C/C(=N/O)c1ccccc1 | 41.2% |
| Cc1cc(SCc2ccc(Cl)cc2Cl)nc(SCc2ccc(Cl)cc2Cl)n1 | 104% |
| Clc1nc(Oc2ccccc2)nc(-c2cn(-c3ccccc3)c3ccccc23)n1 | 88.2% |
| O=S(=O)(NCCCNc1nccc(-c2[nH]c(-c3ccccc3)nc2-c2ccc(F)c(O)c2)n1)c1cccc(F)c1 | 66.5% |
| O=C1C[C@H](N2C(=O)c3ccccc3S2(=O)=O)C2CO[C@@H]1O2 | 80.3% |
| c1ccc2c3c([nH]c2c1)C(c1ccc(C2NCCc4c2[nH]c2ccccc42)cc1)NCC3 (configuration not stated) | -83.2% (active) |
| CC(=O)O[C@]1(C)CC[C@H]2[C@H](CNCCc3ccc(Cl)cc3)C(=O)O[C@@H]2C2=C(C)C(=O)C[C@H]21 | 47.3% |

Source: PubChem BioAssay (NCI)
